These results are taken from PubChem BioAssay (Tox21).

Values without a mark were called inactive. Records with an inconclusive call do not appear. Activity calls are given as the source filed them. Unless noted, calls follow the shape of the full dose curve.

Test [1] is described as follows: Nuclear factor erythroid 2-related factor 2/antioxidant responsive element (Nrf2/ARE) small molecule agonists: qHTS cell viability counter screen in human keratinocytes (AID 1919968; active = well fitted curve in the direction sought with a large enough effect in the repeat runs; an effect the other way counts as inactive or inconclusive; also: nearly all actives have a fitted effect of over 55% in size). The essentials:
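Cytotoxicity was multiplexed with the Nrf2/ARE luciferase assay in the same wells. Stably transfected HaCaT keratinocytes were treated with test compounds for 23 h at 37 C. Cell viability was then measured by CellTiter-Fluor fluorescence.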
A general note: Quantitative high-throughput screening tests each substance at several concentrations.

The nature of test [2]: Nuclear factor erythroid 2-related factor 2/antioxidant responsive element (Nrf2/ARE) small molecule agonists: luciferase reporter gene qHTS assay in human keratinocytes (AID 1919969). Also: nearly all actives have a fitted effect of over 35% in size. Also: potency is read from the fitted curve at half-maximal effect. Background: In a reporter assay the amount or activity of a reporter protein is the signal.
For test [3], the target named is Gonadotropin-releasing hormone receptor (Homo sapiens) (UniProt P30968). The experiment in a line: Human gonadotropin-releasing hormone receptor (GnRHR) small molecule agonists, calcium flux assay in GnRHR-HEK293 cells (AID 1920063). Also: nearly all actives have a fitted effect of over 35% in size. The essentials:
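Agonist activity was measured as intracellular calcium flux in HEK293 cells engineered to stably express human GnRHR. After dye loading for 1 hour at 37 C, compounds in DMSO were added and fluorescence was followed for 3 minutes.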
A general note: Calcium flux is commonly read through the fluorescence of an indicator in the cells.

Test [4] deals with KiSS-1 receptor (Homo sapiens) (UniProt Q969F8). Description: Human kisspeptin (KISS1R) small molecule agonists, calcium flux assay in KISS1R-HEK293 cells (AID 1920064; active = well fitted curve in the direction sought with a large enough effect in the repeat runs; an effect the other way counts as inactive or inconclusive). The procedure, abridged: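 Agonist activity is monitored as intracellular calcium rise in engineered HEK293 cells carrying human KISS1R. Cells are dye-loaded for 1 h at 37 C before compound addition, and fluorescence is recorded for 3 min.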
Sequence of KiSS-1 receptor (Homo sapiens) (Q969F8 whole entry, looked up): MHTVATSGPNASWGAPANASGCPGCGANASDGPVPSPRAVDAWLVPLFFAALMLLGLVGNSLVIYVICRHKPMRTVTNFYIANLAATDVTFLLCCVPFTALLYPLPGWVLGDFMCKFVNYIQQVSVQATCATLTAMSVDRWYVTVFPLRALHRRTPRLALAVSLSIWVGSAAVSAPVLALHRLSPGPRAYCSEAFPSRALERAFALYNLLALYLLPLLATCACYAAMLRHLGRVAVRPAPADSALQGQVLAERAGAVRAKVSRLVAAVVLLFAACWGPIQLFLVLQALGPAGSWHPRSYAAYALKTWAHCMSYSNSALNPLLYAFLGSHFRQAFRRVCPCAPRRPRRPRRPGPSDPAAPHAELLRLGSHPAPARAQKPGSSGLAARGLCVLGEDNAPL

Test [5] in a line: G protein-coupled receptor (GPCR) small molecule agonists, calcium flux assay: HEK293 wild type cell line counter screen (AID 1920065). The procedure, abridged:
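Seed cells, incubate 18 h (37 C, 5% CO2); add calcium dye, 1 h at 37 C; pin-transfer compounds, ATP control or DMSO; read fluorescence 480/540 nm each second for 3 min.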

Test [6] in a line: p53 small molecule agonists, cell-based qHTS assay with human liver microsomes (AID 1963577).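 Also: p53 response element beta-lactamase reporter cells with liver microsomes plus NADPH.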 The essentials:
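With metabolic activation: human liver microsomes (0.5 mg/mL final) plus NADPH (0.5 mg/mL final) added alongside compounds to p53RE-bla cells; 16 h 37 C exposure; beta-lactamase read by LiveBLAzer fluorescence.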

The nature of test [7]: p53 small molecule agonists, cell-based qHTS assay with rat liver microsomes (AID 1963578). The procedure, abridged: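 Metabolic activation by rat liver microsomes and NADPH, each 0.5 mg/mL final, added right after compounds to p53RE-bla reporter cells (4,000/well, plated 5 h earlier). 16 h at 37 C, then LiveBLAzer substrate for 2 h at room temperature in the dark; fluorescence read-out.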

Test [8] in a line: p53 small molecule agonists, cell-based qHTS assay with human liver microsomes: qHTS cell viability counter screen (AID 1963579). Also: nearly all actives have a fitted effect of over 45% in size. The procedure, abridged:
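Metabolic activation used human liver microsomes and NADPH, both 0.5 mg/mL final, over 16 hours at 37 C on p53RE-bla cells (4,000/well). Cytotoxicity measured by CellTiter-Glo luminescence, 30 min at room temperature.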

A short description of test [9]: p53 small molecule agonists, cell-based qHTS assay with rat liver microsomes: qHTS cell viability counter screen (AID 1963580). Also: nearly all actives have a fitted effect of over 45% in size. The essentials:
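Rat liver microsome (0.5 mg/mL final) and NADPH (0.5 mg/mL final) co-incubation with compounds for 16 h at 37 C on HCT-116 p53RE-bla cells; cytotoxicity taken from intracellular ATP luminescence.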

The nature of test [10]: p53 small molecule agonists, cell-based qHTS assay: qHTS cell viability counter screen (AID 1963581). Also: nearly all actives have a fitted effect of over 45% in size. The essentials:
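Viability was counter-screened in parallel with the p53 agonist reporter by measuring intracellular ATP luminescence in the same HCT-116 p53RE-bla wells after 16 h compound treatment at 37 C.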

A short description of test [11]: p53 small molecule agonists, cell-based qHTS assay (AID 1963582; active = well fitted activation curve with a large enough effect in the signal ratio in the repeat runs, not every such curve was filed as active; the % refers to the signal ratio). The essentials: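 Cells carrying a p53-responsive bla reporter are treated with test compounds for 16 h at 37 C; beta-lactamase activity is then detected with LiveBLAzer B/G FRET substrate after 2 h at room temperature.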
Test [12] has as its target 5-hydroxytryptamine receptor 2A (Homo sapiens) (UniProt P28223). The experiment in a line: 5-hydroxytryptamine receptor 2A (HTR2A) small molecule antagonists, cell-based qHTS assay (AID 1963586). Also: nearly all actives have a fitted effect of over 45% in size. The essentials: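 CHO cells stably expressing human HTR2A were plated for 18 h at 37 C, then loaded with calcium dye for 1 h. Compounds were preincubated 5 min at room temperature before DOI (4 nM solution) was added. Kinetic fluorescence was read for 3 min.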

Test [13] has the same target. The experiment in a line: 5-hydroxytryptamine receptor 2A (HTR2A) small molecule agonists, cell-based qHTS assay (AID 1963587). Also: nearly all actives have a fitted effect of over 30% in size. The procedure, abridged:
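Kinetic calcium-flux fluorescence (2 min, 1 sec intervals) after compound addition in agonist mode. HTR2A-CHO cells were cultured 18 h, then dye-loaded 1 h at 37 C.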

In test [14] the target is Muscarinic acetylcholine receptor M1 (Homo sapiens) (UniProt P11229). Description: Cholinergic receptor muscarinic 1 (CHRM1) small molecule antagonists, cell-based qHTS assay (AID 1963588). Also: nearly all actives have a fitted effect of over 40% in size. The essentials: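 Compounds were tested at 15 concentrations in three independent runs. Dye-loaded CHRM1-CHO cells were exposed 5 min at room temperature before stimulation by acetylcholine added at 50nM. Intracellular calcium was read kinetically on FDSS for 3 min.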
Sequence of Muscarinic acetylcholine receptor M1 (Homo sapiens) (P11229 whole entry, looked up): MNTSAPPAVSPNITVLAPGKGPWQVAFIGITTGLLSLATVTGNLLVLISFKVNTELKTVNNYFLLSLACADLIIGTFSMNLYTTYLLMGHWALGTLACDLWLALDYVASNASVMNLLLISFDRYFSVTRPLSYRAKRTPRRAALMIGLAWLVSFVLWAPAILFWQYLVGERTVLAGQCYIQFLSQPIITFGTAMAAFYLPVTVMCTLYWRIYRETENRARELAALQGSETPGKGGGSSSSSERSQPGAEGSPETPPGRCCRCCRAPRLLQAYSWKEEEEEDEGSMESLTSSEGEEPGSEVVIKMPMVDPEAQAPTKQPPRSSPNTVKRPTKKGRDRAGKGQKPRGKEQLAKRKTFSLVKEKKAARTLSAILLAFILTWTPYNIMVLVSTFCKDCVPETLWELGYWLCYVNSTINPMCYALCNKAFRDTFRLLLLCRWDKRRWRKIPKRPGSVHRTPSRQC

Test [15] has the same target. The experiment in a line: Cholinergic receptor muscarinic 1 (CHRM1) small molecule agonists, cell-based qHTS assay (AID 1963589). Also: nearly all actives have a fitted effect of over 35% in size. The procedure, abridged:
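Cells were plated and incubated 18 h at 37 C/5% CO2, loaded with calcium dye for 1 h at 37 C, then treated with compounds in DMSO. Fluorescence was recorded kinetically at 1 sec intervals.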

Test [16] is described as follows: cAMP Responsive Elements (CRE) small molecule agonists, cell-based qHTS assay (AID 1963590). The essentials: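 Cells carrying a CRE-driven beta-lactamase reporter (HEK 293T) are seeded, incubated overnight (18 h), and treated with test compounds for 3 h at 37 C; reporter activity is then detected with a FRET substrate after 2 h at room temperature.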
A short description of test [17]: cAMP Responsive Elements (CRE) small molecule antagonists, cell-based qHTS assay (AID 1963591; active = well fitted inhibition curve with a large enough effect in the signal ratio in the repeat runs, not every such curve was filed as active; the % refers to the signal ratio). The procedure, abridged: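 Cells (CRE-bla HEK 293T, DMEM with 10% dialyzed FBS and 25 mM HEPES) are seeded and incubated 18 h. Compounds are added with NKH477 agonist at 0.25 uM final for 3 h, then FRET substrate for 2 h.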
Test [18] concerns the target D(2) dopamine receptor (Homo sapiens) (UniProt P14416). Description: Dopamine D2 receptor (DRD2) small molecule agonists, cell-based qHTS assay (AID 1963594). Also: nearly all actives have a fitted effect of over 35% in size. The procedure, abridged:
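cAMP accumulation in DRD2-HEK293 cells measured by HTRF after 1 h detection; compounds added 10 min before NKH477 (200nM […]) forskolin-analogue stimulation, 30 min at room temperature, with Ro20-1724 present at 0.1 mM final.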

For test [19] the target is unchanged. The experiment in a line: Dopamine D2 receptor (DRD2) small molecule antagonists, cell-based qHTS assay (AID 1963595; active = well fitted inhibition curve with a large enough effect in the signal ratio in the repeat runs, with a control signal flat; the % refers to the signal ratio). The procedure, abridged: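 In this cell-based antagonist screen, compounds act for 10 min at room temperature before a 30 min challenge with 12 nM quinpirole and 200 nM NKH477. cAMP is quantified by HTRF competition in DRD2-HEK293 cells containing 0.1 mM Ro20-1724.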

The target of test [20] is Beta-2 adrenergic receptor (Homo sapiens) (UniProt P07550). The experiment in a line: Adrenergic beta2 receptor (ADRB2) small molecule antagonists, cell-based qHTS assay (AID 1963592). Also: series mostly up to about 92 µM; nearly all actives have a fitted effect of over 50% in size. The essentials: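 Assay format: CHO-ADRB2 cells, 18-20hr seeding at 37C/5% CO2, then compound plus 1nM isoproterenol agonist mix for 0.5hr RT. Homogeneous time-resolved fluorescence cAMP detection after 1hr, expressed as 665/615 nm ratio.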
Sequence of Beta-2 adrenergic receptor (Homo sapiens) (P07550 whole entry, looked up): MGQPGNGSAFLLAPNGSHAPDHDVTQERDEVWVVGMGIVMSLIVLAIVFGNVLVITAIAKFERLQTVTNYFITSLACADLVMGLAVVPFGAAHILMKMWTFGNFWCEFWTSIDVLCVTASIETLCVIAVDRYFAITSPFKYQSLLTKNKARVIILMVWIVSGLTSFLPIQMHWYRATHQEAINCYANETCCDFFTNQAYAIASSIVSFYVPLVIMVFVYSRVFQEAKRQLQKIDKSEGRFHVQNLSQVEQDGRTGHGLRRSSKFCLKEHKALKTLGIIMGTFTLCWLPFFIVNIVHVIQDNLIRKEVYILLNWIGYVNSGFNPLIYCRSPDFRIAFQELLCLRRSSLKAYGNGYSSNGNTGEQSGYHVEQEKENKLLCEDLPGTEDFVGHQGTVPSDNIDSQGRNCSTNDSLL
% is scaled to controls: 0 for no effect and ±100 for the full control effect.

Sequence of D(2) dopamine receptor (Homo sapiens) (P14416 whole entry, looked up): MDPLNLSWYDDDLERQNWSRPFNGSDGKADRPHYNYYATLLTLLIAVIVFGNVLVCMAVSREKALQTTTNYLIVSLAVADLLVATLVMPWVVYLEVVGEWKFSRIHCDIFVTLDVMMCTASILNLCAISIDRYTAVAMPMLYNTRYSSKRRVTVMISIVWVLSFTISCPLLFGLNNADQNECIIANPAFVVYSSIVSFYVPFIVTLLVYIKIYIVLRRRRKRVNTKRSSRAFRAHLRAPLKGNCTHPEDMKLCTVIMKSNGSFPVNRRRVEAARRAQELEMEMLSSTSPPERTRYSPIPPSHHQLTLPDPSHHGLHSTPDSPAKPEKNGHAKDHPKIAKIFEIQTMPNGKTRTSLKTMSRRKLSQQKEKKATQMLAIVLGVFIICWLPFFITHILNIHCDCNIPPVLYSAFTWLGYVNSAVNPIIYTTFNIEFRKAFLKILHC
Sequence of Gonadotropin-releasing hormone receptor (Homo sapiens) (P30968 whole entry, looked up): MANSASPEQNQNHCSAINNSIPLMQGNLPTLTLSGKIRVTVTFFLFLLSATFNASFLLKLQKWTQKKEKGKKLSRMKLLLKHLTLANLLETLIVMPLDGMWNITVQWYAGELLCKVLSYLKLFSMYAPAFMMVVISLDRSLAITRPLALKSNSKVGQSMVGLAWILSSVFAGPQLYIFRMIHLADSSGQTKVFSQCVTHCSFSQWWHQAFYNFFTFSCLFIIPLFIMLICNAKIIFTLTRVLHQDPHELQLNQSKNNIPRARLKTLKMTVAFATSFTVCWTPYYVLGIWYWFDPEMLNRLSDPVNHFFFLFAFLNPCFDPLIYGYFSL
Sequence of 5-hydroxytryptamine receptor 2A (Homo sapiens) (P28223 whole entry, looked up): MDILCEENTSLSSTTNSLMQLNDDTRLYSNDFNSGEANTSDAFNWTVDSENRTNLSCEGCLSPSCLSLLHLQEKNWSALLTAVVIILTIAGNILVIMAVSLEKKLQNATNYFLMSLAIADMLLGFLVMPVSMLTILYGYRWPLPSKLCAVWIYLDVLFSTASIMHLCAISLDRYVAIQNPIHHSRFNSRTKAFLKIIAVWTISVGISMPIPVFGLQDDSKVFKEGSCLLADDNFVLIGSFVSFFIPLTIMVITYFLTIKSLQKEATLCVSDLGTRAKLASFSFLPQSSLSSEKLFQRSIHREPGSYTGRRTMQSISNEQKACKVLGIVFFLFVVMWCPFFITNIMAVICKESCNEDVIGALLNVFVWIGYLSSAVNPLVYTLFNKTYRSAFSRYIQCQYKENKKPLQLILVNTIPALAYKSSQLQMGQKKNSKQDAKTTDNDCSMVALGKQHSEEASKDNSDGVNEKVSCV

Turning to `Clc1ccccc1-c1nc(-c2ccncc2)no1`, the Potency entry in test [1], in test [3], in [4], in test [5], in test [6] and in [7] was “inactive” throughout. Besides, the Potency result in [8], in test [9], in test [10], in test [11], in [12] and in test [13] was “inactive” each time. Besides, the Potency entry in test [14], in [15], in test [16] and in test [17] was “inactive” in each case. The Potency in test [2] is 2110 nM (active).

With `CC(=O)N[C@H]1[C@H]([C@H](O)[C@H](O)CO)OC(C(=O)O)=C[C@@H]1N=C(N)N`, the Potency entry in test [1], in test [2], in [3], in [4], in test [5] and in test [6] was “inactive” each time. The Potency result in [7], in [8], in [9], in test [10], in test [11] and in [12] was “inactive” each time. Besides, the Potency entry in test [13], in [14], in test [15], in test [16], in [17] and in [18] was “inactive” throughout. Besides, in test [19], the Potency result was “inactive”.

`COC(=O)c1cc(Cl)ccc1NS(=O)(=O)C(F)(F)F`: the Potency result in test [1], in test [2], in test [3], in [4], in [5] and in test [6] was “inactive” throughout. Further, the Potency entry in test [7], in [8], in [9], in test [10], in test [11] and in [12] was “inactive” throughout. The Potency entry in test [13], in test [14], in test [15], in [16], in test [17] and in test [18] was “inactive” throughout. Also, in test [19], the Potency result was “inactive”.

`CCCCOC(=O)[C@H](C)O`: the Potency result in test [1], in test [2], in [3], in test [4], in test [5] and in test [6] was “inactive” throughout. In addition, the Potency entry in [7], in test [8], in test [9], in test [10], in test [11] and in [12] was “inactive” each time. For the same compound, the Potency entry in [13], in [14], in test [15], in [16], in test [17] and in test [18] was “inactive” throughout. Besides, in test [19], the Potency entry is “inactive”.

With `CC(=O)OCC(=O)Nc1cc(C#N)cc(NC(=O)COC(C)=O)c1Cl`, the Potency entry in [1], in [2], in test [3], in [4], in test [5] and in [6] was “inactive” each time. Also, the Potency entry in test [7], in test [8], in [9], in [10], in test [11] and in [12] was “inactive” throughout. The Potency entry in [13], in test [14], in test [15], in test [16], in test [17] and in test [19] was “inactive” each time.

Regarding `O=C(O)Cc1cccc(-c2cc(CCCCCCc3ccc(O[C@H]4O[C@H](CO)[C@@H](O)[C@H](O)[C@@H]4O)c(-c4cccc(CC(=O)O)c4)c3)ccc2O[C@H]2O[C@H](CO)[C@@H](O)[C@H](O)[C@@H]2O)c1`, the activity change, negative = cytotoxicity in test [1] is -1.5% [at 0.349 µM]; in [8], 0.362% [at 0.249 µM]; in test [9], 2.63% [at 0.249 µM]; in test [10], -10.7% [at 0.249 µM]. In test [2], the activity, positive = activation was -5.74% [at 0.349 µM]. Moreover, the activity change in [3] is -0.17% [at 0.217 µM, stronger effect = higher value]. Moreover, the activation in test [4] was -0.687% [at 0.29 µM]; in test [5], -0.122% [at 0.217 µM]; in test [6] it was -2.66% [at 0.249 µM]; in test [7] it was 1.81% [at 0.249 µM]; in test [11], -0.0536% [at 0.249 µM]; in test [13], 17.6% [at 0.292 µM]. In addition, the values for the activation in test [15], in test [16] and in test [18] were -0.265% [at 0.29 µM], 1% [at 0.349 µM] and -1.23% [at 0.349 µM], respectively. Moreover, the activity, negative = inhibition in test [12] is 2.29% [at 0.233 µM]; in [14], 12.9% [at 0.232 µM]. In addition, the activity change, negative = inhibition is -10.4% [at 0.349 µM] in test [17], 2.66% [at 0.349 µM] in [20] and -1.71% [at 0.348 µM] in test [19].
